From PubChem BioAssay
Activity calls are given as the source filed them.

Legend:
[1] = small molecules captured by biotinylated probe aFSTL3 – biochemical, small-molecule microarray, fluorescence 635/667, stem cell growth factor project, primary screen (AID 1064); conditions: higher = more signal;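 further: measures binding of the biotinylated anti-FSTL3 antibody to printed compounds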
[2] = binders from COS7 lysate, DM2A8 probe, primary screen, torsin A project, cell lysate, small-molecule microarray, fluorescence 635/667 (AID 1065); conditions: higher = more signal, COS7 lysate expressing mutant human TOR1A
[3] = small molecules captured by biotinylated probe aFGF2 – biochemical, small-molecule microarray, fluorescence 635/667, stem cell growth factor project, primary screen (AID 1067); conditions: higher = more signal;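 further: measures binding of biotinylated aFGF2 protein to printed compounds on slides; z-score merges feature fluorescence and signal-to-noise across triplicate slides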
[4] = small molecules captured by biotinylated probe aFGF10 – biochemical, small-molecule microarray, fluorescence 635/667, stem cell growth factor project, primary screen (AID 1071); conditions: higher = more signal;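 further: score merges 667 nm spot intensity and signal to noise from triplicate slides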
[5] = target: Neurogenic locus notch homolog protein 2 (Homo sapiens) (UniProt Q04721); assay: small molecules binding Notch2 protein – biochemical, small-molecule microarray, 635 nm fluorescence, stem cell growth factors, primary screen (AID 1073); conditions: higher = more signal
Neurogenic locus notch homolog protein 2 (Homo sapiens), sequence (Q04721 whole entry, looked up, canonical isoform): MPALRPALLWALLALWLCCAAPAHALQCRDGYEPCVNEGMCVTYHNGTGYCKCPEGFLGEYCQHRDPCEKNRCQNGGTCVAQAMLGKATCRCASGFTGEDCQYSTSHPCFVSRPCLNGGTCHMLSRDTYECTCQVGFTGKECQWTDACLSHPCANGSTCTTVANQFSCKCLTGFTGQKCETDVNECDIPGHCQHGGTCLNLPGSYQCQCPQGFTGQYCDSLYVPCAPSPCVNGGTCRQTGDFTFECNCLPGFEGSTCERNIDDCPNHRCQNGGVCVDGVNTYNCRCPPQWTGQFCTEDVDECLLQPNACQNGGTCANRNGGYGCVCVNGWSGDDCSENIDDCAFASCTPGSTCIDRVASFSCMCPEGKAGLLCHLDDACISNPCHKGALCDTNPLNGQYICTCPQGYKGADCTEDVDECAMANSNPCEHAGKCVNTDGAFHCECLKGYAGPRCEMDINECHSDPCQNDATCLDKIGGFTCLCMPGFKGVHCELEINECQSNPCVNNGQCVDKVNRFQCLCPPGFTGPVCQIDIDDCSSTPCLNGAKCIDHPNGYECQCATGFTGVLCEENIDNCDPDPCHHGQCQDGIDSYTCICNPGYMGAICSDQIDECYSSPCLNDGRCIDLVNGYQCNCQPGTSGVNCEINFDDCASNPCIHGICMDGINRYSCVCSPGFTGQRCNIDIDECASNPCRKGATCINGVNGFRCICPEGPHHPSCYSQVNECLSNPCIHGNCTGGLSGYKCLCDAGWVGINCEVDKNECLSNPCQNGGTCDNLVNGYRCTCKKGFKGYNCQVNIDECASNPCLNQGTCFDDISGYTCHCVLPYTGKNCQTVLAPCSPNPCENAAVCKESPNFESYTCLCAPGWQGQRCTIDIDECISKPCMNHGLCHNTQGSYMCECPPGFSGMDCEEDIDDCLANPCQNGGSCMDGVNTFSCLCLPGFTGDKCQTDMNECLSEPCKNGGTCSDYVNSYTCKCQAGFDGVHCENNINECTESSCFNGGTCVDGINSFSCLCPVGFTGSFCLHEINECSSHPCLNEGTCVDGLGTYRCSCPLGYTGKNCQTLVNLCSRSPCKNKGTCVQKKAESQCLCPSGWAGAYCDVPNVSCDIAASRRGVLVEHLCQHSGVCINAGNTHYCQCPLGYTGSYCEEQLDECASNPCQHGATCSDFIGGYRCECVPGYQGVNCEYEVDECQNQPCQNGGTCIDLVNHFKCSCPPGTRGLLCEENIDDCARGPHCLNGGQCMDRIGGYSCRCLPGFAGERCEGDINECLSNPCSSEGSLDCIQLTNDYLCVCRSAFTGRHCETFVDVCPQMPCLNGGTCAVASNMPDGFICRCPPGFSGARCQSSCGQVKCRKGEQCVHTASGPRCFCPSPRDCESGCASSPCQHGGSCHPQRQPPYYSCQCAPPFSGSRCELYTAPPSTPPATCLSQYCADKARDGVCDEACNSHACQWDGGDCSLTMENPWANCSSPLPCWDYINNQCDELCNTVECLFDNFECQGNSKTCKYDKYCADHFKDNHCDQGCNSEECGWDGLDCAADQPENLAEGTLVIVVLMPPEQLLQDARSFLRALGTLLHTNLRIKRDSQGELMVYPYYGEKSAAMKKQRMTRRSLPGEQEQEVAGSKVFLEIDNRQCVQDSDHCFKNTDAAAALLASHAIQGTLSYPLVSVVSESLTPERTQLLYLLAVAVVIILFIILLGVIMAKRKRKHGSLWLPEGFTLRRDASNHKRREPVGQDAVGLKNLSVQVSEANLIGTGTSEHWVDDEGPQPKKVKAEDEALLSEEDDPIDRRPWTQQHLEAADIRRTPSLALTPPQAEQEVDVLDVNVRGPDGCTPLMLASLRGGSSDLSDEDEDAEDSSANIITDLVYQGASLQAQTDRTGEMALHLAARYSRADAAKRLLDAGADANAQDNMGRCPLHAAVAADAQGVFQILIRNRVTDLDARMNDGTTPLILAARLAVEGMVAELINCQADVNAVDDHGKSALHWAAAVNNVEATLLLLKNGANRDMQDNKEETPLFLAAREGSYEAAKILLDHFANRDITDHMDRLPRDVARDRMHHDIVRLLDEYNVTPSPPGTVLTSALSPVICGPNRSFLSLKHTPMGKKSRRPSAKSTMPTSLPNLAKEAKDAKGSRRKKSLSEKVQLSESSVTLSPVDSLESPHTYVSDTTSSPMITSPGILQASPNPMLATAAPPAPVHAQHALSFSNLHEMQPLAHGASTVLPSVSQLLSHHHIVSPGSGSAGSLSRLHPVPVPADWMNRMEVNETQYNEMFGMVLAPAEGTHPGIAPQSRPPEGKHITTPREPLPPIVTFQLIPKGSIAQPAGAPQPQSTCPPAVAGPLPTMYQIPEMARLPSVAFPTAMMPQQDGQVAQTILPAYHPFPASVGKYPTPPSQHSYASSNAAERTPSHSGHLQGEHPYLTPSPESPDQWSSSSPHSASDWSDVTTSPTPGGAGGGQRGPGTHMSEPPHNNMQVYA

[6] = target: Pro-neuregulin-1, membrane-bound isoform (Homo sapiens) (UniProt Q02297); assay: small molecules binding neuregulin-1 protein – biochemical, small-molecule microarray, fluorescence 635/667, psychiatric disease protein project, primary screen (AID 1075); conditions: NRG1 binding, 635 nm fluorescence, higher = more signal;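 further: score combines 667 nm spot fluorescence with signal to noise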
Pro-neuregulin-1, membrane-bound isoform (Homo sapiens), sequence (Q02297 whole entry, looked up, the tested form may be a part, canonical isoform): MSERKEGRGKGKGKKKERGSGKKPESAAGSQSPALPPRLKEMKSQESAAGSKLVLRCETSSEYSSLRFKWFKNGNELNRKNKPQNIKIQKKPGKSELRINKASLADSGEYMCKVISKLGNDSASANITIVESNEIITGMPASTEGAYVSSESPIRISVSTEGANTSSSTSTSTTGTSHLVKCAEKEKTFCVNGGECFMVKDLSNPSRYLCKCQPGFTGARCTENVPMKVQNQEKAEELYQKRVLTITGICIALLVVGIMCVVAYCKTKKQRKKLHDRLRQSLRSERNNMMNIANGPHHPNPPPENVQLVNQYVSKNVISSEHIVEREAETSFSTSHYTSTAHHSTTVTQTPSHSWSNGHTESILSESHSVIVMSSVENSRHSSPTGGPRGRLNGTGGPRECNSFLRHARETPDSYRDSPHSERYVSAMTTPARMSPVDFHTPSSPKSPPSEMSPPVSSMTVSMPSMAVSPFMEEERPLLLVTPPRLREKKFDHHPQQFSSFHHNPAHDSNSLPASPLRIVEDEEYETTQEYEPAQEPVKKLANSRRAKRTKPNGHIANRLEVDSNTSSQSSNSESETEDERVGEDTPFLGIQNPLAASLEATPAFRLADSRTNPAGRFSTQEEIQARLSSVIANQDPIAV

[7] = test system: Neuregulin-1 EGF-like domain; assay: small molecules binding NRG1 EGF domain – biochemical, small-molecule microarray, 635 nm fluorescence, primary screen (AID 1081); conditions: higher = more signal;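 further: binding of the protein to compounds printed on small-molecule microarray slides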
[8] = FRG1 expression reporter modulators in myotubes – cell-based, C2C12 myotubes, firefly/Renilla luciferase, luminescence, FRG1 inhibition for FSHD, primary screen (AID 1084); conditions: FRG1 promoter luciferase, higher = more signal, called active from +8 up or from −8 down
[9] = small molecules captured by biotinylated probe aFST – biochemical, small-molecule microarray, fluorescence 635/667, stem cell growth factor project, primary screen (AID 1086); conditions: higher = more signal;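 further: score merges 667 nm fluorescence with signal-to-noise of each printed compound spot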
[10] = binders of probe aHhip on microarray, primary screen, stem cell growth factor project, biochemical, small-molecule microarray, fluorescence 635/667 (AID 1087); conditions: higher = more signal;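 further: score merges spot fluorescence at 667nm with spot signal to noise ratio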
[11] = test system: PRMT1 (protein arginine N-methyltransferase 1); assay: small molecules binding arginine methyltransferase PRMT1 – biochemical, small-molecule microarray, 635 nm fluorescence, primary screen (AID 1088); conditions: higher = more signal;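 further: binding of Prmt1 protein to compounds spotted on small-molecule microarray slides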
[12] = growth effects on S. cerevisiae YJM789 – YJM789 clinical isolate, OD600, 24 h, basal, primary screen (AID 1089); conditions: higher = more signal, called active from +8 up or from −8 down;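 further: growth of clinical yeast isolate S. cerevisiae YJM 789 seeded 1000 cells per well; test concentration not given here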
[13] = S. pombe growth modifiers, basal conditions – strain 972, OD600, 24 h, no modulator, primary screen (AID 1090);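 further: basal condition with compound alone and no growth modifier present; test concentration not given here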; conditions: S. pombe 972 growth, higher = more signal, called active from +8 up or from −8 down
[14] = budding yeast growth modifiers under rapamycin – strain BY4716, OD600, 96 h, primary screen (AID 1091); further: test concentration not given here; conditions: S. cerevisiae BY4716 + rapamycin, higher = more signal, called active from +8 up or from −8 down
[15] = target: Torsin-1A-interacting protein 2 (Homo sapiens) (UniProt Q8NFQ8); assay: small molecules binding lysate-expressed LULL1 – cell lysate, human LULL1 lysate, 635/667 nm fluorescence, primary screen (AID 1092); conditions: small-molecule microarray, hLULL1 lysate binding, 635 nm fluorescence; higher = more signal;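 further: probe is lysate of COS7 cells overexpressing human LULL1; score merges per-feature 667 nm fluorescence with signal-to-noise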
Torsin-1A-interacting protein 2 (Homo sapiens), sequence (Q8NFQ8 whole entry, looked up): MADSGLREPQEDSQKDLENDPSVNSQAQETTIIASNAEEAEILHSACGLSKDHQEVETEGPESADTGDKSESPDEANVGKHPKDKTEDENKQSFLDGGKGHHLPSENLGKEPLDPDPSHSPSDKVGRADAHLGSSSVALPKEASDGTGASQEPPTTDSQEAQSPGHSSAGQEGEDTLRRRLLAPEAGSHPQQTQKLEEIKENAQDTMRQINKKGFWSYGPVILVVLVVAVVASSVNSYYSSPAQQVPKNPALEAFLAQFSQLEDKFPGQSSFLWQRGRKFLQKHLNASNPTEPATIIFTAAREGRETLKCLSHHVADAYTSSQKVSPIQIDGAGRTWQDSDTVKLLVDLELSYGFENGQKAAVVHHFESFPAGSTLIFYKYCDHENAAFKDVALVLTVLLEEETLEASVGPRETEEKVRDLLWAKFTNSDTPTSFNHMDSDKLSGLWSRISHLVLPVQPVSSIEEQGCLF

[16] = optical density change of DRC41 E. coli – strain DRC41, OD650, 24 h, E. coli filamentation project, primary screen (AID 1093);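 further: MC1000 strain lacking acrAB efflux and sulA so SOS filamentation is blocked; test concentration not given here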; conditions: E. coli DRC41 growth, higher = more signal, called active from +8 up or from −8 down
[17] = probe aLefty2 binding to arrayed compounds – biochemical, biotinylated probe, 635/667 nm fluorescence, primary screen (AID 1094); conditions: small-molecule microarray, higher = more signal;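 further: score merges spot fluorescence near 667 nm with spot signal-to-noise ratio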
[18] = test system: Noggin (protein binding on small-molecule microarray); assay: small molecules binding Noggin protein – biochemical, 635/667 nm fluorescence, primary screen (AID 1095); conditions: 635 nm fluorescence, higher = more signal;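 further: score merges 667 nm feature fluorescence with signal to noise over triplicate slides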
[19] = target: Neurogenic locus notch homolog protein 3 (Homo sapiens) (UniProt Q9UM47); assay: small molecules binding NOTCH3 protein – biochemical, 635/667 nm fluorescence, primary screen (AID 1096); conditions: small-molecule microarray, 635 nm fluorescence, higher = more signal
[20] = probe aEGFR binding to arrayed compounds – biochemical, biotinylated probe, 635/667 nm fluorescence, primary screen (AID 1097); conditions: small-molecule microarray, higher = more signal;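 further: probe is a biotinylated anti-EGFR antibody binding compounds printed on slides; score combines fluorescence near 667 nm and signal to noise of each spot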

Structure (SMILES)	composite z-score [1]	composite z-score [2]	composite z-score [3]	composite z-score [4]	composite z-score [5]	composite z-score [6]	composite z-score [7]	z-score [8]	composite z-score [9]	composite z-score [10]	composite z-score [11]	z-score [12]	z-score [13]	z-score [14]	composite z-score [15]	z-score [16]	composite z-score [17]	composite z-score [18]	composite z-score [19]	composite z-score [20]
CN(C)CCCCNC(=O)[C@@H]1C[C@@H]2C(=O)N[C@@H](Cc3ccccc3)C(=O)N2[C@@H]1c1cccc(OCCO)c1	-0.185	0.971	0.0281	0.645	-0.729	0.382	0.905	3.35 (inactive)	0.218	0.0524	1.55	-5.59 (inactive)	-1.63 (inactive)	-1.09 (inactive)	1.5	2.67 (inactive)	-0.125	1.45	1.06	-0.131
COc1ccc(C(O)C2C=CC3C(=O)N(c4ccccc4)C(=O)C3N2Nc2ccc([N+](=O)[O-])cc2)cc1 (stereo not given)	0.928	-0.0823	0.25	0.935	1.64	0.546	1.16	-1 (inactive)	1.18	-0.149	1.11	0.137 (inactive)	1.4 (inactive)	3.22 (inactive)	3.09	-0.909 (inactive)	0.432	0.0062	1.1	0.239
CC1=C([C@H](O)CCc2ccccc2)[C@H](CO)[C@@H]2C(=O)N(C)C(=O)[C@@H]2C1	-0.0659	0.388	0.411	0.0805	0.451	0.174	0.493	-0.445 (inactive)	0.0014	-0.137	0.958	0.618 (inactive)	-0.589 (inactive)	0.123 (inactive)	1.07	1.3 (inactive)	-0.152	0.296	0.394	-0.154
O=C1O[C@H](c2ccccc2)[C@H](c2ccccc2)N2[C@H]1[C@@H](C(=O)NC[C@H](O)c1ccccc1)[C@]1(C(=O)Nc3ccc(C#CCCO)cc31)[C@H]2c1ccc(OCCO)cc1	0.141	0.628	0.0521	0.984	0.782	1.23	1.23	1.59 (inactive)	0.131	-0.226	1.55	2.73 (inactive)	1.62 (inactive)	4.7 (inactive)	2.08	0.301 (inactive)	-0.122	0.558	0.818	-0.133
CCOC(=O)C1=C[C@@H](c2ccccc2)N(S(=O)(=O)c2ccc(C)cc2)[C@H]1c1ccccc1Cl	-0.508	0.544	0.168	1.1	1.5	0.264	0.857	-3.26 (inactive)	0.945	-0.16	1.5	0.849 (inactive)	2.19 (inactive)	2.48 (inactive)	2.8	-0.518 (inactive)	0.0935	0.985	1.06	0.153
COc1ccc([Si](C)(C)[C@@H]2[C@@H](CCn3cc([C@H](O)c4ccccc4)nn3)O[C@]3(C(=O)N(Cc4ccc(N5CCC5=O)cc4)c4ccccc43)[C@H]2C)cc1	0.554	-0.163	-0.164	-0.127	-0.564	0.189	0.142	-0.96 (inactive)	-0.201	-0.503	0.0655	0.297 (inactive)	0.375 (inactive)	3.51 (inactive)	0.309	0.705 (inactive)	-0.177	1.13	-0.231	-0.313
O=C1OCCC=C[C@H]2OC34C=CCN(Cn5nnc6ccccc65)C(=O)[C@H]3N(CCCCCCO)C(=O)[C@@H]4C12 (stereo not given in full)	0.603	0.134	-0.129	-0.612	-1.29	-0.207	1.11	-0.229 (inactive)	-0.564	-0.134	-0.0465	0.298 (inactive)	0.577 (inactive)	0.194 (inactive)	0.529	-0.369 (inactive)	-0.0741	-1.09	-0.36	-0.354
C=C(C)C1CCC(C(O)C2C=CC3C(=O)N(C)C(=O)C3N2N2CCCCC2)CC1 (stereo not given)	0.207	-0.222	0.118	0.82	1.62	1.45	1.24	1.17 (inactive)	1.23	0.134	1.53	1.26 (inactive)	0.642 (inactive)	2.25 (inactive)	3.04	-0.867 (inactive)	0.398	0.758	1.04	0.368
CCCCCCc1nc(C2CC2)cc2c1[Si](C(C)C)(C(C)C)O[C@H]2c1ccccc1	0.0483	0.122	-0.0286	0.698	0.516	-0.37	-0.903	-0.136 (inactive)	0.177	-0.0618	-0.147	-0.746 (inactive)	-0.575 (inactive)	-0.513 (inactive)	-0.624	-1.28 (inactive)	-0.0798	0.639	0.356	0.0122
COC(=O)[C@@]1(Cc2ccc(F)cc2)[C@H]2c3cc(C(=O)N4CCCC4)n(CCc4ccc(O)c(O)c4)c3C[C@H]2CN1C(=O)c1ccccc1	1.41	0.109	0.57	0.146	1.38	2.3	1.29	0.332 (inactive)	1.05	2.44	-0.522	1.34 (inactive)	1.16 (inactive)	1.96 (inactive)	3.22	-0.469 (inactive)	1.17	-0.97	-1.04	0.978
